Unmarked numbers belong to inactive results.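 Rule for the calls: active = log2 fold change beyond 2 SD from the library mean after excluding viability outliers; inactive = within 2 SD.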

Chain of PARP1 L713F-nLuc biosensor (HCT116) (P09874 whole entry L713F, looked up): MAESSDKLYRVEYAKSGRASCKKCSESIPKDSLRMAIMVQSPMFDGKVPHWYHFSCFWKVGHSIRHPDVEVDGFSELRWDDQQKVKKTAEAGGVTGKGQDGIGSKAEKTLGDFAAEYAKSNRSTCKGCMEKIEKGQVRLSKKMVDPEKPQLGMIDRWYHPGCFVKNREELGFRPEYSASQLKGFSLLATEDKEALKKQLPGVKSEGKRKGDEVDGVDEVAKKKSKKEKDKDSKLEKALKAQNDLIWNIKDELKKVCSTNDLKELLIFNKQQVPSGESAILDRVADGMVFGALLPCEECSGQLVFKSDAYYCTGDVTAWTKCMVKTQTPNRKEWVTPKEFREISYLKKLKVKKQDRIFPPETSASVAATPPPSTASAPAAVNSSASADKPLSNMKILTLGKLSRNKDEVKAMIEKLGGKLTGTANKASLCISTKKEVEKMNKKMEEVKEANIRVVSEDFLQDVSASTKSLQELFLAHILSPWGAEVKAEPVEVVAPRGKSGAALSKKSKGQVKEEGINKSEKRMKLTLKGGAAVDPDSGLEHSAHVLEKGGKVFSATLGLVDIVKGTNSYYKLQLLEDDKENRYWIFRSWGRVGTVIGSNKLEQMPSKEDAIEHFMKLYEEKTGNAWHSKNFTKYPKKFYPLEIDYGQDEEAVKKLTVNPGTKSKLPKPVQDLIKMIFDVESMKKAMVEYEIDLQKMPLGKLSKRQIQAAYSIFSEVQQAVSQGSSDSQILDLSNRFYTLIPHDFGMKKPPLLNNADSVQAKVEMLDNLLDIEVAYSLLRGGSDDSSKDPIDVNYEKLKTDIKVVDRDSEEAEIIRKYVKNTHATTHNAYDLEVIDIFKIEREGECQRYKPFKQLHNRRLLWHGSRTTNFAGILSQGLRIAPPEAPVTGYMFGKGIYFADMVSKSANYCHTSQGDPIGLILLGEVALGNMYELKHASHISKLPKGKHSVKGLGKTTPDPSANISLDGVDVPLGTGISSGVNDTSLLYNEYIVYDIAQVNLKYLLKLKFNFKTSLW

This test has as its target PARP1 L713F-nLuc biosensor (HCT116) (UniProt P09874). Nature of the test: PARP1 L713F-nLuc/akaLuc ratio relative to DMSO control (biosensor stabilization) (fold change); higher = more PARP1 biosensor stabilization (target engagement / stabilizer), active = hit call of the paper. Conditions: stock concentration (mM; final µM = stock mM x 1): 10; 24 h.
As to `CC[C@H](C)n1cc(C)c2c(C(=O)NCc3c(C)cc(C)[nH]c3=O)cc(-c3ccc(N4CCNCC4)nc3)cc21`, the “PARP1 L713F-nLuc/akaLuc ratio” value is 1.03.
Then `Cc1cc(Nc2cc(CN3CCOCC3)c3nc(C)c(Cc4ccc(Cl)cc4F)n3n2)n[nH]1` [Gandotinib], with 1.75.
Then `CC[C@H](CO)Nc1nc(NCc2ccccc2)c2ncn(C(C)C)c2n1` [Roscovitine (Seliciclib,CYC202)], with 0.975; and `CS(=O)(=O)N1CCN(Cc2cc3nc(-c4cccc5[nH]ncc45)nc(N4CCOCC4)c3s2)CC1` [Pictilisib (GDC-0941)], with 0.659.
`Cc1nc2cccc(N)c2c(=O)n1C1CCC(=O)NC1=O` (stereo unspecified) [Avadomide(CC-122)]: the “PARP1 L713F-nLuc/akaLuc ratio” value is 0.983.
In the case of `CCN(CC)CCCC[C@H](NC(=O)[C@H](CC(C)C)NC(=O)[C@H](C)NC(=O)[C@H](Cc1ccccc1)NC(=O)c1ccc(C(C)(C)C)cc1)C(=O)N[C@@H](CO)C(=O)OC`, the “PARP1 L713F-nLuc/akaLuc ratio” value is 1.47.
Then `CONC(=O)c1ccccc1Nc1cc(Nc2cc(C)nn2C(C)C)ncc1Cl`, with 0.987.
Then `C[C@]12CCCN1CC1=NNC(=O)c3cc(F)cc4[nH]c2c1c34` [Pamiparib], with 5.97 (active); and `C=CC(=O)Nc1cccc(Oc2nc(Nc3ccc(N4CCN(C)CC4)cc3)nc3ccsc23)c1`, with 1.03; and `COC1CCN(C(=O)c2cc(Cc3n[nH]c(=O)c4ccccc34)ccc2F)CC1`, with 7.52 (active).
`N#CC[C@H](C1CCCC1)n1cc(-c2ncnc3[nH]ccc23)cn1` [Ruxolitinib (S enantiomer)]: the “PARP1 L713F-nLuc/akaLuc ratio” value is 1.63.

These data come from the supplement of paper PMC11624193, “Coupling cellular drug-target engagement to downstream pharmacology with CeTEAM” (Nature Communications, 2024).
